# PubChem BioAssay
# Unmarked numbers belong to inactive results. The source made the active and inactive calls. Rule as the data show it: active = inhibition above about 28%; inactive = the rest.
# Assay: StAR promoter reporter inhibitors, counter-screen for LRH-1 inverse agonist project, cell-based, luminescence, high throughput (AID 651611)
# Conditions: StAR promoter luciferase reporter counterscreen, at 3.6 µM, hits give high values
row,Structure (SMILES),inhibition
1,CCN(CC)c1nc(-c2ccccn2)nc(-c2ccccc2)c1C#N,11.5%
2,COc1ccc(-c2cc(NC=O)c3ncc(-c4ccc(OC)c(OC)c4)n3c2)c(OC)c1,65.5% (active)
3,CCn1c2ccccc2c2cc(/C=N/n3c(-c4cc(C)[nH]n4)n[nH]c3=S)ccc21,11.8%
4,O=C(N/N=C/c1cc2c3c(c1O)CCCN3CCC2)c1ccccc1O,83.4% (active)
5,Cc1cc(C)c2c(=O)[nH]c(SCC(=O)Nc3ccc(Br)cc3)nc2n1,9.16%
6,O=C(Cc1c(F)cccc1Cl)Nc1ccncc1,3.12%
7,Nc1cccc(OCCCCCOc2cccc(N)c2)c1,-18.2%
8,O=C1C=C(NCc2ccco2)C2(CCCCC2)O1,-2.64%
9,Cc1onc(-c2c(F)cccc2Cl)c1C(=O)Oc1ccccc1,-12.8%
10,COC(=O)c1ccc(NC(=O)CSc2nc3ncccc3[nH]2)cc1,-4.1%
11,Oc1[nH]c2ccc(Br)cc2c1N=NC(=S)N1CCOCC1,83.2% (active)
12,Nc1nc2ccccc2cc1C(=O)NCc1ccc(-c2ccccc2)cc1,24.6%
13,O=C(Nc1cccc2ccccc12)c1ccc([N+](=O)[O-])o1,27.4%
14,Cc1onc(-c2ccccc2Cl)c1C(=O)O/N=C(\N)c1ccc([N+](=O)[O-])o1,10.8%
15,COC(=O)c1ccc(CNC(=O)COC(=O)c2cc(Cl)nc(Cl)c2)cc1,11.2%
16,Cc1cccc(NC(=O)CSc2ccc(-c3ccco3)nn2)c1C,4.66%
